About 410 targets per protein were measured; listed, in parts, are those with the strongest signals and a random draw of the rest.
Assays:
Experiment in all cases: glycan array binding signal (z-score within array); higher = stronger binding
Conditions in all cases: glycan notation: IUPAC condensed, linker removed
[1] = biological target: GalNAc(a1-3)GalNAc(b1-3)Gal(a1-4)Gal(b1-4)GlcNAc
Outline: (§1)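 The binding signal is a Z-score computed within each array. Data were drawn from 3228 arrays in the Consortium for Functional Glycomics database, restricted to those with a known protein sequence. Scores were averaged over arrays of the same protein sequence at different concentrations or buffers, and over linkers, and negative values can be taken as non-binding.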

GalNAc(b1-4)GlcNAc = biological target: GalNAc(b1-4)GlcNAc
Outline: as §1

[2] = biological target: GalNAc(b1-4)GlcNAc(b1-2)Man(a1-3)[GalNAc(b1-4)GlcNAc(b1-2)Man(a1-6)]Man(b1-4)GlcNAc(b1-4)GlcNAc
Outline: as §1

GalNAc(b1-4)GlcNAc6S = biological target: GalNAc(b1-4)GlcNAc6S
Outline: as §1

[3] = biological target: GlcNAc(b1-2)[GlcNAc(b1-4)]Man(a1-3)[GlcNAc(b1-4)][GlcNAc(b1-2)Man(a1-6)]Man(b1-4)GlcNAc(b1-4)GlcNAc
Outline: as §1

[4] = biological target: GlcNAc(b1-3)Gal(b1-4)GlcNAc(b1-6)[GlcNAc(b1-3)Gal(b1-3)]GalNAc
Outline: as §1

[5] = biological target: GlcNAc(b1-3)[GlcNAc(b1-6)]Gal(b1-4)GlcNAc
Outline: as §1

[6] = biological target: Man(a1-2)Man(a1-6)[Man(a1-3)]Man(a1-6)[Man(a1-2)Man(a1-2)Man(a1-3)]Man(b1-4)GlcNAc(b1-4)GlcNAc
Outline: as §1

Man(a1-3)[Man(a1-6)]Man = biological target: Man(a1-3)[Man(a1-6)]Man
Outline: as §1

[7] = biological target: Man(a1-3)[Man(a1-6)]Man(a1-6)[Man(a1-2)Man(a1-3)]Man(b1-4)GlcNAc(b1-4)GlcNAc
Outline: as §1

[8] = biological target: Man(a1-3)[Man(a1-6)]Man(a1-6)[Man(a1-3)]Man(b1-4)GlcNAc(b1-4)GlcNAc
Outline: as §1

[9] = biological target: Neu5Ac(a2-3)Gal(b1-3)GalNAc
Outline: as §1

[10] = biological target: Neu5Ac(a2-3)Gal(b1-3)[Fuc(a1-4)]GlcNAc(b1-3)Gal(b1-4)[Fuc(a1-3)]GlcNAc
Outline: as §1

[11] = biological target: Neu5Ac(a2-3)Gal(b1-4)GlcNAc6S
Outline: as §1

[12] = biological target: Neu5Ac(a2-3)Gal(b1-4)[Fuc(a1-3)]GlcNAc(b1-3)Gal
Outline: as §1

[13] = biological target: Neu5Ac(a2-3)Gal(b1-4)[Fuc(a1-3)]GlcNAc(b1-3)GalNAc
Outline: as §1

[14] = biological target: Neu5Ac(a2-3)[GalNAc(b1-4)]Gal(b1-4)Glc
Outline: as §1

[15] = biological target: Neu5Ac(a2-6)Gal(b1-4)GlcNAc(b1-2)[Neu5Ac(a2-6)Gal(b1-4)GlcNAc(b1-6)]Man(a1-6)[Neu5Ac(a2-6)Gal(b1-4)GlcNAc(b1-2)Man(a1-3)][GlcNAc(b1-4)]Man(b1-4)GlcNAc(b1-4)GlcNAc
Outline: as §1

[16] = biological target: Neu5Ac(a2-6)Gal(b1-4)GlcNAc(b1-3)Gal(b1-4)GlcNAc(b1-3)Gal(b1-4)GlcNAc(b1-2)Man(a1-3)[Neu5Ac(a2-6)Gal(b1-4)GlcNAc(b1-3)Gal(b1-4)GlcNAc(b1-3)Gal(b1-4)GlcNAc(b1-2)Man(a1-6)]GalNAc
Outline: as §1

[17] = biological target: Neu5Ac(a2-8)Neu5Ac(a2-3)[GalNAc(b1-4)]Gal(b1-4)Glc
Outline: as §1

B1: SP16665A-bot-344-23-344 (Bacteroides ovatus) (protein)
chain: SDNEFPDFDYQTVYFANQYGLRTIELGESEFVDNTLDNQHKMVIKAAWGGGYTNRNNVVINFKVDESLCDNLYFKDTDQPLVPMPASYYTLASDRIAIPKGQIMAGVEVQLTDDFFADEKSISENYVIPLLMTNVQGADSILQGKPVVENPVLTNAGDWSILPQNFVLYAVKYVNPWHGEYLRRGIDHATVAGTSKDIIRHEQFVENDEVVNISTKSMKDNLLTLKTKDESGKDISYTVRLSFAEDGSCTVHSGSQNVVVSGSGKFVSKGEKNSLGGKDRNAIYLDYTVNLTDNNIQLATKDTLVLRTRNVYGGKSLEVVRK
- glycan array binding signal (z-score) [1]: -0.21
- glycan array binding signal (z-score) (GalNAc(b1-4)GlcNAc): 1.18
- glycan array binding signal (z-score) [2]: 1.54
- glycan array binding signal (z-score) (GalNAc(b1-4)GlcNAc6S): -0.085
- glycan array binding signal (z-score) [3]: 1.11
- glycan array binding signal (z-score) [4]: -0.227
- glycan array binding signal (z-score) [5]: -0.304
- glycan array binding signal (z-score) [6]: -0.087
- glycan array binding signal (z-score) (Man(a1-3)[Man(a1-6)]Man): -0.441
- glycan array binding signal (z-score) [7]: 0.003
- glycan array binding signal (z-score) [8]: -0.618
- glycan array binding signal (z-score) [9]: 1.94
- glycan array binding signal (z-score) [10]: 0.438
- glycan array binding signal (z-score) [11]: -0.405
- glycan array binding signal (z-score) [12]: -0.135
- glycan array binding signal (z-score) [13]: 1.76
- glycan array binding signal (z-score) [14]: -0.539
- glycan array binding signal (z-score) [15]: -0.263
- glycan array binding signal (z-score) [16]: -0.157
- glycan array binding signal (z-score) [17]: -0.466
